Assay [1] deals with TRPC4 beta (transient receptor potential cation channel C4), mouse. Put plainly: TRPC4 cation channel opening, retest – cell-based, Fluo4 calcium, HEK293 TRPC4beta/mu-opioid, duplicates, 10 µM, confirmation (AID 2426;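 active = fluorescence ratio normalized to control raised more than 50% in primary screen plus both repeat runs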;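 note: percent rise of integrated ratio over buffer wells lacking compound which define 0%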). The conditions noted are these: Fluo4 calcium fluorescence, at 10 µM; stronger effect = higher value.
Assay [2] relates to transient receptor potential cation channel C4 beta (TRPC4), mouse. Kind of assay: TRPC4 cation channel opening, second retest – cell-based, second round, Fluo4, HEK293 TRPC4beta/mu-opioid, 1 µM, confirmation (AID 2461;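 active = primary screen active and over 50% activation in each of two duplicate runs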;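 for activation: 0% = wells without test compound as baseline of integrated fluorescence ratio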). The settings on record: Fluo4 calcium fluorescence, at 1 µM; stronger effect = higher value.
Assay [3] relates to TRPC4 (transient receptor potential cation channel C4 beta), mouse. Put plainly: potentiation of DAMGO EC20 TRPC4 response – cell-based, second round, Fluo-4, HEK293 TRPC4beta/mu-opioid, 1 µM, confirmation (AID 2554;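 active = primary screen hit whose fluorescence ratio, in both repeats, exceeds the weak agonist control mean by 3 SD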). The settings on record: DAMGO EC20, Fluo-4 calcium flux, at 1 µM; stronger effect = higher value.
The subject of assay [4] is TRPC4 beta (transient receptor potential cation channel C4), mouse. Put plainly: potentiation of DAMGO EC20 TRPC4 response – cell-based, Fluo-4, HEK293 TRPC4beta/mu-opioid, confirmation (AID 2555;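 active = primary screen hit whose calcium fluorescence ratio, in both repeats, exceeds the weak agonist control mean by 3 SD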). The conditions noted are these: DAMGO EC20, Fluo-4 calcium flux, at 10 µM; stronger effect = higher value. Background: Calcium flux is commonly read through the fluorescence of an indicator in the cells.

Assay [5] concerns the target Short transient receptor potential channel 4 (Mus musculus) (UniProt Q9QUQ5). Kind of assay: blockers of DAMGO-evoked TRPC4 calcium flux – cell-based, Fluo4, HEK293 TRPC4beta/mu-opioid, confirmation (AID 2636;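 active = calcium signal cut by more than 3 SD below the full-agonist control yet still positive, in both repeats and the earlier primary screen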). The conditions noted are these: at 10 µM; stronger effect = higher value.
For assay [6] the target is unchanged. Put plainly: blockers of DAMGO-evoked TRPC4 calcium flux – cell-based, second round, Fluo4, HEK293 TRPC4beta/mu-opioid, 1 µM, confirmation (AID 2637;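 active = calcium signal ratio cut to more than 3 SD under the fully stimulated control mean yet still positive, in both repeats and the primary screen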). The conditions noted are these: at 1 µM; stronger effect = higher value.
Assay [7] has the same target. Put plainly: potentiation of DAMGO-evoked TRPC4 calcium signal – cell-based, HEK293 TRPC4/mu-opioid, Fluo-4 calcium, EC20 DAMGO, dose response (AID 434941;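 active = earlier screen potentiator hit that boosts the TRPC4 ion channel at some dose, with a dose response; inactive = no potentiation, no dose response, or not a prior hit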;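 note: calcium entry triggered by an EC20 dose of DAMGO at the co-expressed mu-opioid receptor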).
The target is the same in assay [8]. Put plainly: block of DAMGO-driven TRPC4 calcium entry – cell-based, HEK293 TRPC4/mu-opioid, Fluo-4 calcium, dose response (AID 434942;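 active = primary screen inhibitor hit that blocks the TRPC4 channel at some tested dose, yielding a dose curve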).
Assay [9] addresses Short transient receptor potential channel 6 (Mus musculus) (UniProt Q61143). Put plainly: TRPC6 blockade by TRPC4 inhibitor hits – cell-based, HEK293, membrane potential dye, duplicate, selectivity assay for TRPC4 inhibitor project, confirmation (AID 434948;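 active = active in primary screen and both duplicates, each dropping signal beyond three positive-control SD with fluorescence still positive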). The conditions noted are these: HEK293 TRPC6, membrane potential dye fluorescence, at 10 µM, stimulated with maximal-effect acetylcholine; stronger effect = higher value.

The target is the same in assay [10]. Put plainly: TRPC6 opening by TRPC4 activator hits – cell-based, HEK293, membrane potential dye, duplicate, selectivity assay for TRPC4 activator project, confirmation (AID 434950;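 active = membrane potential signal rise above negative control mean plus 3 SD in both duplicates, also active in the earlier TRPC4 screen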;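 for activation: 0% = buffer only wells and 100% = acetylcholine maximal-effect wells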). The conditions noted are these: HEK293 TRPC6, membrane potential fluorescence, at 10 µM; activation: stronger effect = higher value; outcome: activation.
Assay [11] shares this target. Kind of assay: positive modulators of mouse TRPC6 channel – HEK293 cells, membrane potential dye, duplicate, selectivity assay for TRPC4 potentiator project, confirmation (AID 434952;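 active = compound raising the membrane signal above positive-control mean plus 3 SD in both repeats, and a primary screen hit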). The conditions noted are these: HEK293 TRPC6, membrane potential dye fluorescence, at 10 µM, maximal acetylcholine added after compound; stronger effect = higher value.
Assay [12] has as its target Short transient receptor potential channel 4 (Mus musculus) (UniProt Q9QUQ5). Put plainly: calcium flux activators in TRPC4/5HT1a cells, counter-screen for TRPC4 activator project, cell-based, second counter screen, HEK293 TRPC4/5HT1a, Fluo-4 (AID 434977;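 active = calcium signal rise above buffer-control mean plus 5 SD in both duplicates, and also a hit in the primary screen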;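 for activation: plate controls were assay buffer for no effect and maximal serotonin response for full effect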). The settings on record: Fluo-4 calcium flux, at 10 µM; stronger effect = higher value.
Assay [13] in a line: serotonin-gated TRPC4 signal block – cell-based, second counter screen, HEK293 TRPC4/5HT1a, Fluo-4, counter-screen for TRPC4 inhibitor project, confirmation (AID 434978;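 active = primary screen active whose calcium signal fell more than 3 SD beyond the full-serotonin control mean in both duplicate plates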;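 note: serotonin given first at submaximal then at maximal dose after compound preincubation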). The conditions noted are these: Fluo-4 calcium flux, at 10 µM, serotonin added to trigger calcium flux; stronger effect = higher value. In general terms: A counterscreen serves to expose hits that act by an unwanted route or on another target.

Assay [14] has as its system TRPC4 (mouse), co-expressed with 5HT1a in HEK293. Put plainly: enhancement of serotonin-evoked TRPC4 response – cell-based, second counter screen, HEK293 TRPC4/5HT1a, Fluo-4, counter-screen for TRPC4 potentiator project, confirmation (AID 434979;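 active = signal rise over 3 SD above mean of control wells given weak agonist, in both repeats and first screen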). The settings on record: Fluo-4 calcium flux, at 10 µM, serotonin added at its EC20 dose; stronger effect = higher value.
Assay [15] in a line: nonspecific calcium rise without TRPC4 – cell-based, HEK293 mu-opioid receptor line, counter-screen for TRPC4 activator project, confirmation (AID 449723).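 Note: counter screen cells carry the mu-opioid receptor alone and lack TRPC4.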 The conditions noted are these: HEK293 mu-opioid cells, Fluo-4 calcium fluorescence, at 10 µM; stronger effect = higher value.
Assay [16] is described as follows: nonspecific potentiation of DAMGO calcium response – cell-based, HEK293 mu-opioid receptor line, counter-screen for TRPC4 allosteric potentiator project, confirmation (AID 449724;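 active = calcium signal rise more than 3 SD above the low-dose agonist control mean, in both duplicate plates and the primary screen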;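 note: HEK293 cells carrying mu-opioid receptor only with no TRPC4 channel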). The conditions noted are these: HEK293 mu-opioid receptor cells, Fluo-4 calcium flux, at 10 µM, compound added before EC20 DAMGO stimulus; stronger effect = higher value.
Assay [17] in a line: nonspecific flux increase, KCNQ1-free cells – parental CHO cells, counter-screen for KCNQ1 potentiator project (AID 493006;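 active = duplicate-averaged activation above buffer control mean plus 5 SD of those controls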;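 for activation: fluorescence ratio of max minus min over baseline after K+ and Tl+ depolarization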). The settings on record: parental CHO-K1 cells, FluxOR thallium flux, at 10 µM; stronger effect = higher value.
Assay [18] deals with Potassium voltage-gated channel subfamily KQT member 1 (Homo sapiens) (UniProt P51787). Kind of assay: enhancement of KCNQ1 channel thallium flux – FluxOR thallium flux, CHO cells, duplicates, confirmation (AID 493007;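 active = potentiation averaged over duplicate wells exceeding buffer-only control mean by more than 3 SD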;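 note: 0% = buffer-only wells and 100% = R-L3 activator control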). The conditions noted are these: KCNQ1 cell line, FluxOR thallium flux fluorescence, at 10 µM; stronger effect = higher value, % of reference activator effect, buffer zero.

Assay [19] addresses Potassium voltage-gated channel subfamily KQT member 2 (Rattus norvegicus) (UniProt O88943). Put plainly: KCNQ2 thallium flux enhancement – KCNQ2-CHO-K1 cells, selectivity assay for KCNQ1 potentiator project (AID 493009;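 active = mean duplicate potentiation above the buffer control mean plus 5 SD of buffer wells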;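 note: assay conditions were tuned for KCNQ1 rather than KCNQ2 modulators; signal is max minus min fluorescence divided by baseline after thallium stimulus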). The settings on record: FluxOR thallium flux fluorescence, at 10 µM; stronger effect = higher value, scaled: buffer 0, activator control 100.
In assay [20] the target is Potassium voltage-gated channel subfamily KQT member 1 (Homo sapiens) (UniProt P51787). Put plainly: KCNQ1 activators by electrophysiology – IonWorks patch clamp, KCNQ1-CHO cells, orthogonal assay for KCNQ1 potentiator project, confirmation (AID 493184;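 active = current rise at least 3 SD above the untreated control mean in each of two repeat wells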;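 for current potentiation: percent change of the same well's current before compound addition so 0% = no change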). The settings on record: automated patch clamp current, at 10 µM; stronger effect = higher value. For orientation: In patch-clamp work, channel activity is measured electrically.

For part of these data: Potency and affinity values are given separately. Calls of active or inactive are those of the source.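 Rule for the calls, unless noted: active = hit in primary screen, with calcium signal over 5 SD above buffer well mean in both duplicates; inactive = the rest.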

Sequence of Potassium voltage-gated channel subfamily KQT member 2 (Rattus norvegicus) (O88943 whole entry, looked up): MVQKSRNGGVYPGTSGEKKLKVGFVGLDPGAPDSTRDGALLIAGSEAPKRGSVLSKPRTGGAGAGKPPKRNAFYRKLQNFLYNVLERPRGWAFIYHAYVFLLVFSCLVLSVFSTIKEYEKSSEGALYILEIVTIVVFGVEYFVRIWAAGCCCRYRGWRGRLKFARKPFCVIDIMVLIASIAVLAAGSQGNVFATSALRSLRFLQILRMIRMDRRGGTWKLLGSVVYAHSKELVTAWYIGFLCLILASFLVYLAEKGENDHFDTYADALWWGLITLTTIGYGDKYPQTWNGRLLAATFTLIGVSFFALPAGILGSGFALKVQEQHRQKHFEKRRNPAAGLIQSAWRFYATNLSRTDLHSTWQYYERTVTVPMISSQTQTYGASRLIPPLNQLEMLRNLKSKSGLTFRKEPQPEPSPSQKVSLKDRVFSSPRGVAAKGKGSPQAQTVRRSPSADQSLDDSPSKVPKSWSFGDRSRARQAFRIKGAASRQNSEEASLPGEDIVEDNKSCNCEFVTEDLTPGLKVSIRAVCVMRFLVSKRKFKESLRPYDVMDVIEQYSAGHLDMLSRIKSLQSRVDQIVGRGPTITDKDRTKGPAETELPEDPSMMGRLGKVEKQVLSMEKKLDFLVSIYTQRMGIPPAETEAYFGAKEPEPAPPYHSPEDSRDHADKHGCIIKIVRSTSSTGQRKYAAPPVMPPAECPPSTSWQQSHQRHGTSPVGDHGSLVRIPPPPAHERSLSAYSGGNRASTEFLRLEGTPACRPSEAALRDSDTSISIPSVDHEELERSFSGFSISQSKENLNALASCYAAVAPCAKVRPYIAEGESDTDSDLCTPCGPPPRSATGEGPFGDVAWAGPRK
Sequence of Potassium voltage-gated channel subfamily KQT member 1 (Homo sapiens) (P51787 whole entry, looked up): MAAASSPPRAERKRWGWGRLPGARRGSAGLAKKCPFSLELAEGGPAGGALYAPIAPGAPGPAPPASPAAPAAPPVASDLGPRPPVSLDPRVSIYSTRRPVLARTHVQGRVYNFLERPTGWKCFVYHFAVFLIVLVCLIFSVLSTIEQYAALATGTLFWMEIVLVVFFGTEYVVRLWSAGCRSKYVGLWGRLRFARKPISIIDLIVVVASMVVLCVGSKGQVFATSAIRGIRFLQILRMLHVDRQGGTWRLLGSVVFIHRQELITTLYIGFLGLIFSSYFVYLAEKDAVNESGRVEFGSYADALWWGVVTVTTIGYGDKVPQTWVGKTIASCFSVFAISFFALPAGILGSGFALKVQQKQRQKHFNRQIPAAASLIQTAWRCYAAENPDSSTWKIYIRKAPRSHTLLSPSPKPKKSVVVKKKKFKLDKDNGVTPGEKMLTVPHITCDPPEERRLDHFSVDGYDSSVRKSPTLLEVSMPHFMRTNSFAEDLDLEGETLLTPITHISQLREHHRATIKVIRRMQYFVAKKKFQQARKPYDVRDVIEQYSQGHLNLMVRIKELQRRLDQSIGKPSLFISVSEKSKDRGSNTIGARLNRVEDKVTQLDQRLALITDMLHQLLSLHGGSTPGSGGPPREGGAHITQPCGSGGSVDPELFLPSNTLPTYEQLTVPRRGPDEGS
Sequence of Short transient receptor potential channel 4 (Mus musculus) (Q9QUQ5 whole entry, looked up): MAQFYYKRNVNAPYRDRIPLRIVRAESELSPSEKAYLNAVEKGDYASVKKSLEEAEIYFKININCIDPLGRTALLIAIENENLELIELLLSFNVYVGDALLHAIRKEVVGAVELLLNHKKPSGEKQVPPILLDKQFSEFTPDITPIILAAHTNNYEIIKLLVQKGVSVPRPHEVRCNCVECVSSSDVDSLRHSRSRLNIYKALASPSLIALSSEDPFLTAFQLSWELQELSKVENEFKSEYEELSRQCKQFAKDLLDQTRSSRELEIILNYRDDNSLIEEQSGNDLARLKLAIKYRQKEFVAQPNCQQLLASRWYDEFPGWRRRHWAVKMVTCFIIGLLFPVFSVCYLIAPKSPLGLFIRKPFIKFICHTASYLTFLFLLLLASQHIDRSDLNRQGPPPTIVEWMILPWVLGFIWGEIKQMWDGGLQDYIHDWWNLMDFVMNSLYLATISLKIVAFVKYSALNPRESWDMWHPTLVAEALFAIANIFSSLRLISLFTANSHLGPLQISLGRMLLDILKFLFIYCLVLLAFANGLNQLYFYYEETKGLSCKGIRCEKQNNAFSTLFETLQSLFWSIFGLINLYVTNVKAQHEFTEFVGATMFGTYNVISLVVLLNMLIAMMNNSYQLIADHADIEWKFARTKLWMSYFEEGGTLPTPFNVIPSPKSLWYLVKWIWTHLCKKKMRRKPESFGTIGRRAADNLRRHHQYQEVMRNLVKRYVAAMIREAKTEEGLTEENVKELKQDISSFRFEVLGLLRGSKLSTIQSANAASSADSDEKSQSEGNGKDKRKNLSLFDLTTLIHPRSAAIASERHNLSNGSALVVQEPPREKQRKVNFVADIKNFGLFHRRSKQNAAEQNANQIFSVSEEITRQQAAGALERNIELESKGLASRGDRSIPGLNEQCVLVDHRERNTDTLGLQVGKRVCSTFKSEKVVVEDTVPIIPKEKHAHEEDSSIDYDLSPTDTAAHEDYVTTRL
Sequence of Short transient receptor potential channel 6 (Mus musculus) (Q61143 whole entry, looked up): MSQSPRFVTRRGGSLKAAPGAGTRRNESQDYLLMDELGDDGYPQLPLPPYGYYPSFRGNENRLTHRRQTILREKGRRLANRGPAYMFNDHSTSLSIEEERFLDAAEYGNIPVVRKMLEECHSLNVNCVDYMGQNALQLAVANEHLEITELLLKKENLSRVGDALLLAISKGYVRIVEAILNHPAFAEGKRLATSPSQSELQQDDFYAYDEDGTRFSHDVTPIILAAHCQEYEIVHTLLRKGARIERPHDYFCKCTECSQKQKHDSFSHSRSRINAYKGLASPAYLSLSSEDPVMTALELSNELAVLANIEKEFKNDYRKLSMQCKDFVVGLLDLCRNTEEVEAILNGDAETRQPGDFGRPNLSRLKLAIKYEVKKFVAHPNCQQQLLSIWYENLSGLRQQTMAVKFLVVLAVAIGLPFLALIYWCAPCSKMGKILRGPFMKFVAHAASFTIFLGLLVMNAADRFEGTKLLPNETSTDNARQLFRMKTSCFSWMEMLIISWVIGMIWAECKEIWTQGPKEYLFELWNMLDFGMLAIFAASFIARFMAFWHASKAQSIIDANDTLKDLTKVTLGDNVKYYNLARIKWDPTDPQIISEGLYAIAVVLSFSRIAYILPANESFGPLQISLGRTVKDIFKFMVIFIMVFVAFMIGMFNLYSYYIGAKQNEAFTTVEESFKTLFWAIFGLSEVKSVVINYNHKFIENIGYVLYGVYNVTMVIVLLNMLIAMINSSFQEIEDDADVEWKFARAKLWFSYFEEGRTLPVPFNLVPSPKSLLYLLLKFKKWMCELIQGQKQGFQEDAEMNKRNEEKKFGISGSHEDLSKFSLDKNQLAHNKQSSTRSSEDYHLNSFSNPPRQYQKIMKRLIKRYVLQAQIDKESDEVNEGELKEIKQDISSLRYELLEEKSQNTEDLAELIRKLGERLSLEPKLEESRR

As for `Cc1cccc(C(=O)NC(=S)NNC(=O)c2cccs2)c1`, the activation in [1] is 226% (active); in assay [10] it was 34.5% (active); in [12], 125% (active); in [15], 67.1% (active); in assay [17], 142% (active). Also, the outcome in assay [2], in assay [3], in assay [4], in [5], in [6] and in assay [7] was inactive. In addition, the outcome in assay [8], in assay [9], in assay [11], in assay [13], in assay [14] and in assay [16] was inactive. In addition, the potentiation is 75% (active) in assay [18] and 210% (active) in [19]. Besides, the current potentiation in [20] was 22.2% (active).
With `COc1cc(OC)cc(C(=O)NC(=S)NNC(=O)[C@H]2C[C@@H]2c2ccccc2)c1`, the activation in [1] was 162% (active); in [12] it was 99% (active); in [15], 40.4% (active). Also, the outcome in [2], in assay [3], in [4], in [5], in assay [6] and in [7] was inactive. In addition, the result in assay [8], in [9], in assay [10], in [11], in assay [13] and in assay [14] was inactive. The result in assay [16], in [17], in [19] and in [20] was inactive. For the same compound, in assay [18], the potentiation is 37.5% (active).
For the compound `CCOC(=O)C1(CCOc2ccccc2)CCN(Cc2ccc(NC(C)=O)cc2)CC1`, the activation in assay [1] is 146% (active); in assay [2], 68% (active); in assay [10], 51% (active). For the same compound, the result in [3], in assay [4], in assay [5], in assay [6], in assay [7] and in [8] was inactive. The compound was classed as inactive in [9], in [11], in [12], in [13], in [14] and in assay [15]. For the same compound, the outcome in assay [16] was inactive.
With `CN(C)C(CNC(=O)Cc1cccc(C(F)(F)F)c1)c1ccco1` (stereo not drawn), the activation was 83% (active) in assay [1] and 29% (active) in [10]. Also, the result in [2], in assay [3], in [4], in assay [5], in assay [6] and in [7] was inactive. In addition, the result in assay [8], in [9], in assay [11], in [12], in assay [13] and in [14] was inactive. Moreover, the result in assay [15] and in assay [16] was inactive.
`NCCSc1c(-c2ccc(Cl)cc2)[nH]c2ccccc12`: the activation was 116% (active) in assay [1], 8.63% (active) in [12] and 19.5% (active) in assay [15]. Moreover, the outcome in assay [2], in assay [3], in assay [4], in assay [5], in [6] and in assay [7] was inactive. Further, the result in [8], in [9], in [10], in assay [11], in [13] and in [14] was inactive. Further, in [16], the result was inactive.
As for `Cc1occc1C(=O)NNC(=S)NC(=O)COc1ccc(Cl)cc1Cl`, the activation in assay [1] was 108% (active); in assay [12], 58.4% (active); in assay [15], 18.4% (active); in [17] it was 256% (active). Besides, the result in [2], in assay [3], in [4], in assay [5], in [6] and in [7] was inactive. Further, the result in assay [8], in [9], in assay [10], in assay [11], in assay [13] and in [14] was inactive. Also, the outcome in [16] and in assay [20] was inactive. Besides, the potentiation in assay [18] was 259% (active); in assay [19], 442% (active).

These data come from PubChem BioAssay.
